Data: PubChem BioAssay (NCATS)
Results filed as inconclusive are left out. Active and inactive are the calls of the source. The call rests on the fitted dose curve; in most records, active means well fitted activation curve with a large enough effect; inconclusive means small, poorly fitted or top-dose-only effect; inactive means no such curve, though single readings can be large or run the other way.

experiment: qHTS for Activators of Parkin Expression: LOPAC Validation Assay (FLuc Reporter) (AID 720573); conditions: Cell line, PRKN promoter firefly luciferase reporter, vehicle wells = 0, positive control = 100%; series mostly up to 46.1 µM
How it was run: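 Neuronal cell line stably carrying FLuc/NLuc coincidence reporter under Parkin promoter; cells plated 24 h, then compounds added in 7-point dose response for 24 h at 37 C. FLuc luminescence read; normalized to DMSO and positive control (100%).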

| Structure (SMILES) | outcome |
| --- | --- |
| CN(C)CCCN1c2ccccc2Sc2ccc(Cl)cc21 | inactive |
| CNCCCC1c2ccccc2C=Cc2ccccc21 | inactive |
| CCN(CC)CCNC(=O)c1cc(Cl)c(N)cc1OC | inactive |
| CC(C)(C)[C@]1(O)CCN2C[C@H]3c4ccccc4CCc4cccc(c43)[C@@H]2C1 | inactive |
| C[C@]12C[C@H](O)[C@H]3[C@@H](CCC4=CC(=O)CC[C@@]43C)[C@@H]1CC[C@@H]2C(=O)CO | inactive |
| C#CCN(C)Cc1ccccc1 | inactive |
| CC1=C(CC(=O)O)c2cc(F)ccc2/C1=C\c1ccc(S(C)(=O)=O)cc1 | inactive |
| CNCCC(Oc1ccc(C(F)(F)F)cc1)c1ccccc1 (stereo not drawn) | inactive |
| CN1CCN(C2Cc3ccccc3Sc3ccc(Cl)cc32)CC1 (stereo not drawn) | inactive |
| C=Cc1c(C)c2cc3[nH]c(cc4nc(cc5nc(cc1[nH]2)C(C)=C5CCC(=O)O)C(CCC(=O)O)=C4C)c(C)c3C=C | inactive |
| CC(C)C(=O)c1c(C(C)C)nn2ccccc12 | inactive |
| OCc1cc(C(O)CNCCCCCCOCCCCc2ccccc2)ccc1O (stereo not drawn) | inactive |
| CCN(CC)CCOC(=O)C1(C2CCCCC2)CCCCC1 | inactive |
| CSc1ccc2c(c1)N(CCC1CCCCN1C)c1ccccc1S2 (stereo not drawn) | inactive |
| N=c1c[n+](N2CCOCC2)[n-]o1 | inactive |
| CN(C)CC[C@@H](c1ccc(Cl)cc1)c1ccccn1 | inactive |
| COCCOC(=O)C1=C(C)NC(C)=C(C(=O)OC/C=C/c2ccccc2)C1c1cccc([N+](=O)[O-])c1 (stereo not drawn) | inactive |

| Structure (SMILES) | outcome |
| --- | --- |
| OCCN1CCN(CCCN2c3ccccc3Sc3ccc(Cl)cc32)CC1 | inactive |
| CCN(CC)CCCC(C)Nc1c2ccc(Cl)cc2nc2ccc(OC)cc12 (stereo not drawn) | inactive |
| NC(=O)c1ncn([C@@H]2O[C@H](CO)[C@@H](O)[C@H]2O)n1 | inactive |
| C[C@]12CC[C@@H]3c4ccc(O)cc4CC[C@H]3[C@@H]1CCC2=O | inactive |
| CC(=O)OCC(=O)[C@@]1(O)CC[C@H]2[C@@H]3CCC4=CC(=O)CC[C@]4(C)[C@H]3C(=O)C[C@@]21C | inactive |
| CNCC(O)c1ccc(O)c(O)c1 (stereo not drawn) | inactive |
| O=C1N=C(O)CN1/N=C/c1ccc(-c2ccc([N+](=O)[O-])cc2)o1 | inactive |
| CN(C)CCC=C1c2ccccc2CCc2ccccc21 | inactive |
| NC1CCN(c2cccc(Cl)n2)CC1 | inactive |
| CC1=C(CC(=O)O)c2cc(F)ccc2/C1=C\c1ccc(S(C)=O)cc1 (stereo not drawn) | inactive |
| Nc1ncnc2c1ncn2[C@@H]1O[C@H](CO)[C@@H](O)[C@H]1O | inactive |
| COc1ccc(Cl)cc1C(=O)NCCc1ccc(S(=O)(=O)NC(=O)NC2CCCCC2)cc1 | inactive |
| CCCCCCCCCCCCCCCC(=O)NCCO | inactive |
| CNC(=O)Oc1ccc2c(c1)[C@]1(C)CCN(C)[C@@H]1N2C | inactive |
| CC(C)(C)c1onc(OCP(=O)(O)O)c1CC(N)C(=O)O (stereo not drawn) | inactive |
| CC(CN(C)C)CN1c2ccccc2CCc2ccccc21 (stereo not drawn) | inactive |
